The whole screen tested about 5,500 compounds, of which about 2,000 (36%) were called active. Another 18% or so got no clear call; they are omitted. Rule as the data show it: active = normalized growth mostly below about 0.91 (no sharp cut-off); inconclusive = no clear call, values can overlap the other calls; inactive = mostly above about 0.92. This is one part of the list.
Experiment: chemical genetic growth profiling, strain panel (AID 1159580);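 also: tested at 20 µM; growth read once vehicle control cultures reached saturation at 30 °C; 1 = growth at the plate median or of vehicle wells; lower values mean less growth of the strain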
Conditions: growth OD
[1] = S. cerevisiae deletion strains, locus YAL040C, strain CLN3, active compounds read low
[2] = S. cerevisiae deletion strains, locus YCL061C, strain MRC1 (second series), active compounds read low
[3] = S. cerevisiae deletion strains, locus YDR150W, strain NUM1, active compounds read low
[4] = S. cerevisiae deletion strains, locus YDR363W, strain ESC2, active compounds read low
[5] = S. cerevisiae deletion strains, locus YER002W, strain NOP16, active compounds read low
[6] = S. cerevisiae deletion strains, locus YGR078C, strain PAC10, active compounds read low
[7] = S. cerevisiae deletion strains, locus YGR229C, strain SMI1, active compounds read low
[8] = S. cerevisiae deletion strains, locus YNL153C, strain GIM3, active compounds read low
[9] = S. cerevisiae deletion strains, locus YNL175C, strain NOP13, active compounds read low
[10] = S. cerevisiae deletion strains, locus YNL197C, strain WHI3, active compounds read low
[11] = S. cerevisiae deletion strains, locus YNL224C, strain SQS1, active compounds read low
[12] = S. cerevisiae deletion strains, locus YNL322C, strain KRE1, active compounds read low
[13] = S. cerevisiae deletion strains, locus YOR083W, strain WHI5 (second series), active compounds read low
[14] = S. cerevisiae deletion strains, locus YPL055C, strain LGE1, active compounds read low
[15] = S. cerevisiae deletion strains, locus YJR075W, strain HOC1, active compounds read low
[16] = S. cerevisiae deletion strains, locus YMR263W, strain SAP30, active compounds read low
[17] = S. cerevisiae deletion strains, locus YPL241C, strain CIN2, active compounds read low

Measured: normalized growth

O=C(O)Cc1ccc(O)c(O)c1
inactive: [1] 1.05 | [2] 1 | [3] 1.01 | [4] 0.993 | [5] 0.996 | [6] 1.02 | [7] 0.976 | [8] 1.02 | [9] 1.02 | [10] 1.02 | [11] 0.982 | [12] 1 | [13] 0.996 | [14] 0.982

O=C(O)Cc1c[nH]c2ccc(O)cc12
inactive: [1] 0.988 | [2] 1 | [3] 1.01 | [4] 1 | [5] 0.974 | [6] 0.979 | [7] 1.08 | [15] 1.01 | [16] 0.995 | S. cerevisiae deletion strains, locus YMR307W, strain GAS1, active compounds read low 1.01 | [8] 0.961 | [9] 0.982 | [10] 0.975 | [11] 1.01 | [13] 1 | [17] 0.992

Cc1ccc(CC(=O)O)cc1
active: [6] 0.926 | [15] 0.885
inactive: S. cerevisiae deletion strains, locus YAL013W, strain DEP1, active compounds read low 0.973 | S. cerevisiae deletion strains, locus YBR229C, strain ROT2, active compounds read low 0.978 | S. cerevisiae deletion strains, locus YDL101C, strain DUN1, active compounds read low 0.938 | [3] 0.884 | S. cerevisiae deletion strains, locus YEL061C, strain CIN8, active compounds read low 1.02 | S. cerevisiae deletion strains, locus YHR030C, strain SLT2, active compounds read low 1.04 | S. cerevisiae deletion strains, locus YHR087W, strain rtc3, active compounds read low 0.947 | S. cerevisiae deletion strains, locus YJR043C, strain POL32, active compounds read low 0.959 | S. cerevisiae deletion strains, locus YKL190W, strain CNB1, active compounds read low 1.01 | S. cerevisiae deletion strains, locus YLR039C, strain RIC1, active compounds read low 1.01 | S. cerevisiae deletion strains, locus YLR058C, strain SHM2 (second series), active compounds read low 0.972 | S. cerevisiae deletion strains, locus YLR085C, strain ARP6, active compounds read low 1.08 | S. cerevisiae deletion strains, locus YLR262C, strain YPT6, active compounds read low 0.998 | S. cerevisiae deletion strains, locus YML094W, strain GIM5, active compounds read low 1.03 | S. cerevisiae deletion strains, locus YMR219W, strain ESC1, active compounds read low 0.985 | [16] 0.938 | [8] 0.964 | S. cerevisiae deletion strains, locus YNL298W, strain CLA4 (second series), active compounds read low 1.06 | [12] 0.981 | S. cerevisiae deletion strains, locus YNR030W, strain Alg12, active compounds read low 1.03 | S. cerevisiae deletion strains, locus YOL006C, strain TOP1, active compounds read low 1.06 | [14] 0.906 | [17] 1.02 | S. cerevisiae deletion strains, locus YPR135W, strain CTF4, active compounds read low 1.03 | S. cerevisiae strains, strain wild type, active compounds read low 1.02

— PubChem BioAssay AID1159580 (chemical genetic matrix, 2015)
